Measurements from ChEMBL document CHEMBL3988442, “University of Dundee, Small-Polar-MMV Screening Library” (2021).

Tests used:
[1] = biological target: T1, Aspartate--tRNA(Asp/Asn) ligase (Mycobacterium tuberculosis (strain ATCC 25618 / H37Rv)) (UniProt P9WFW3); experiment: Assay for Asp RNA synthetase-1 from Mycobacterium tuberculosis; format: functional; parameters: scale not given: direction of the effect not stated beside the values; conditions: 30 µM; note: in the data most compounds retested in dose-response had high values
T1 sequence (whole entry): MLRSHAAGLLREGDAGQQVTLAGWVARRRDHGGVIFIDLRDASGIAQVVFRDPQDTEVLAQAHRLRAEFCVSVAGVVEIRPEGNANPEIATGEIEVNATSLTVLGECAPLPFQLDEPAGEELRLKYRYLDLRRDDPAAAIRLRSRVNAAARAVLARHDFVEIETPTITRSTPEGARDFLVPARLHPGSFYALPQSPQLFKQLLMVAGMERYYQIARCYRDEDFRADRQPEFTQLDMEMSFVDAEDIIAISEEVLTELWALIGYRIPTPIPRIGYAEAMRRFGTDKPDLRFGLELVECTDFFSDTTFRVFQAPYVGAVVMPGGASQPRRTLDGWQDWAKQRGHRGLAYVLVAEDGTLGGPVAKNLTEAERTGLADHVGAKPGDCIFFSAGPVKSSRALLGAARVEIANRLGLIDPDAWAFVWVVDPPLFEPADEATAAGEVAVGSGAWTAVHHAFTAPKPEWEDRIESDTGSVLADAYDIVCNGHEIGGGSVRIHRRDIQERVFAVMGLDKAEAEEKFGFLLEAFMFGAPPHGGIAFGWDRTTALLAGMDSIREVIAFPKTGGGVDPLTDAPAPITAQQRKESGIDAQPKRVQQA

[2] = biological target: Shiga toxin 2 (Escherichia coli O157:H7) (UniProt P09385+P09386); experiment: E. coli 0.157:H7 Shiga Toxin SOP - stx2 screening assay; format: functional; parameters: scale not given: direction of the effect not stated beside the values; conditions: 30 µM

SMILES	Percent Effect [1] [%]	Percent Effect [2] [%]
O=C(CNC(=O)N1CCc2c([nH]c3ccc(Cl)cc23)C1)N1CCOCC1	3.4	-37.6
CCc1nc(CN2CCCC(NCc3nnc(C4CC4)o3)C2)no1 (centres undefined)	-2.05	17.9
COCCCNC(=O)CN(C)C(=O)c1cc(C)ccc1N(C)C(C)C	1.84	4.69
COCCN(C)CCN1CC2(CCN(C(=O)C3CCOC3)CC2)OC1=O (centres undefined)	-1.75	-24.2
CC(C)N1CCC(N2CCN(C3CCC3)CC2CCO)CC1 (centres undefined)	-3.4	-0.0599
CN(C)c1ccc(C(=O)NCC2(O)CCOCC2)cc1	-2.13	-12.5
O=c1n(CCSCc2ccccc2F)nc2ccccn12	0.461	20.1
COc1ccc(OC)c(CCNC(=O)NC(C)Cn2ccnc2)c1 (centres undefined)	-6.68	31
COCCc1noc(CN2CCCC2c2c(C)nn(C)c2C)n1 (centres undefined)	-7.13	10.3
O=C(NCCn1ccnc1)c1cccc(F)c1	3.65	24.2
O=C(c1cccnc1)N1CCC2(CC1)CCN(c1ccsc1)C2=O	3.8	-6.67
O=C(NCC1CCOCC1)[C@H]1C[C@@H]2CCN(Cc3ccncc3)C[C@@H]2O1	2.48	-19.5
CN(C(=O)Cc1ccc(NC(=O)NC2CCC2)cc1)c1ccccc1	-0.27	-9.88
Cn1cc(NC(=O)Cn2c(CS(C)(=O)=O)nc3ccccc32)cn1	-0.299	1.48
COc1cc(NC(=O)c2ccccc2F)c(C(=O)N(C)C)cc1OC	8.8	-68.8
O=C(c1ccoc1)N1CC[C@@H]2O[C@H](COCc3ccccn3)CC[C@@H]21	1.36	-5.78
CC(C)(C)c1nnc(CN2CCCC(Cn3cncn3)C2)o1 (centres undefined)	0.322	13
